This is one part of a sample in which the strongest signals are shown more often than they occur.
What was measured:
Assay in all cases: glycan array binding signal (z-score within array); higher = stronger binding
Conditions in all cases: glycan notation: IUPAC condensed, linker removed
[1] = biological target: GlcNAc(b1-3)Fuc
In short: (§1)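 The binding signal is a Z-score computed within each array. Data were drawn from 3228 arrays in the Consortium for Functional Glycomics database, restricted to those with a known protein sequence. Scores were averaged over arrays of the same protein sequence at different concentrations or buffers, and over linkers, and negative values can be taken as non-binding.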

[2] = biological target: GlcNAc(b1-3)Gal(b1-4)GlcNAc(b1-2)Man(a1-3)[GlcNAc(b1-3)Gal(b1-4)GlcNAc(b1-2)Man(a1-6)]Man(b1-4)GlcNAc(b1-4)GlcNAc
In short: as §1

[3] = biological target: GlcNAc(b1-3)Gal(b1-4)GlcNAc(b1-3)Gal(b1-4)GlcNAc(b1-3)Gal(b1-4)GlcNAc(b1-3)Gal(b1-4)GlcNAc(b1-2)Man(a1-3)[GlcNAc(b1-3)Gal(b1-4)GlcNAc(b1-3)Gal(b1-4)GlcNAc(b1-3)Gal(b1-4)GlcNAc(b1-3)Gal(b1-4)GlcNAc(b1-2)Man(a1-6)]Man(b1-4)GlcNAc(b1-4)GlcNAc
In short: as §1

[4] = biological target: GlcNAc(b1-4)GlcNAc(b1-4)GlcNAc
In short: as §1

[5] = biological target: GlcNAc(b1-4)GlcNAc(b1-4)GlcNAc(b1-4)GlcNAc(b1-4)GlcNAc
In short: as §1

[6] = biological target: GlcNAc(b1-4)GlcNAc(b1-4)GlcNAc(b1-4)GlcNAc(b1-4)GlcNAc(b1-4)GlcNAc
In short: as §1

[7] = biological target: Kdn(a2-3)Gal(b1-3)GalNAc
In short: as §1

[8] = biological target: Man(b1-4)GlcNAc
In short: as §1

[9] = biological target: Neu5Ac(a2-3)Gal(b1-3)GlcNAc6S
In short: as §1

[10] = biological target: Neu5Ac(a2-3)Gal(b1-3)[Neu5Ac(a2-6)]GlcNAc(b1-3)[Fuc(a1-3)[Gal(b1-4)]GlcNAc(b1-6)]Gal(b1-4)Glc
In short: as §1

[11] = biological target: Neu5Ac(a2-3)Gal(b1-4)GlcNAc(b1-2)Man(a1-3)[Neu5Ac(a2-6)Gal(b1-4)GlcNAc(b1-2)Man(a1-6)]Man(b1-4)GlcNAc(b1-4)GlcNAc
In short: as §1

[12] = biological target: Neu5Ac(a2-3)Gal(b1-4)GlcNAc(b1-3)Gal(b1-4)GlcNAc(b1-3)Gal(b1-4)GlcNAc
In short: as §1

[13] = biological target: Neu5Ac(a2-3)Gal(b1-4)GlcNAc(b1-3)Gal(b1-4)GlcNAc(b1-3)[Neu5Ac(a2-3)Gal(b1-4)GlcNAc(b1-3)Gal(b1-4)GlcNAc(b1-6)]GalNAc
In short: as §1

[14] = biological target: Neu5Ac(a2-3)Gal(b1-4)GlcNAc(b1-6)[Gal(b1-3)]GalNAc
In short: as §1

[15] = biological target: Neu5Ac(a2-3)Gal6S(b1-4)[Fuc(a1-3)]GlcNAc
In short: as §1

[16] = biological target: Neu5Ac(a2-6)Gal(b1-4)GlcNAc(b1-3)Gal(b1-4)GlcNAc(b1-6)[Gal(b1-3)]GalNAc
In short: as §1

[17] = biological target: Neu5Ac(a2-8)Neu5Gc(a2-3)Gal(b1-4)GlcNAc
In short: as §1

B1: Mg3lysM (Mycosphaerella graminicola) (protein)
chain: APQNPPTSCSAAPQPTGTGSPGTVCGSTTFTNYTVKAGDTLGAIAKQYNSGVCDIAKVNGIDNPDYIKPDQVLSIPANCVTPDNTSCVKPVPVITNTCVLGVGSTYTVKSGDSFSAIATSFNITLASLEARNPQIPNYDLIFPGQVINTPLCPNSVCDSIGTYVIESGDIFYNLAQSNNVTVGQLESLNVNVNVTDIHPGDIIILPHNCHNITASA
[1]
  glycan array binding signal (z-score): 0.041
[2]
  glycan array binding signal (z-score): -0.109
[3]
  glycan array binding signal (z-score): -0.191
[4]
  glycan array binding signal (z-score): 3.96
[5]
  glycan array binding signal (z-score): 19.9
[6]
  glycan array binding signal (z-score): 13.5
[7]
  glycan array binding signal (z-score): 0.259
[8]
  glycan array binding signal (z-score): 0.12
[9]
  glycan array binding signal (z-score): -0.154
[10]
  glycan array binding signal (z-score): 0.077
[11]
  glycan array binding signal (z-score): -0.088
[12]
  glycan array binding signal (z-score): -0.099
[13]
  glycan array binding signal (z-score): 0.153
[14]
  glycan array binding signal (z-score): -0.065
[15]
  glycan array binding signal (z-score): -0.14
[16]
  glycan array binding signal (z-score): 0.12
[17]
  glycan array binding signal (z-score): 0.137

— the supplement of paper PMC8728848
